In PubChem BioAssay (Tox21):
Where “and” joins values, the source holds several entries; their conditions need not be identical. Identical values can stand only once. Records with an inconclusive call do not appear. Calls of active or inactive are those of the source. Unless noted, calls come from the whole dose curve; as a rule, active = well fitted curve in the direction sought with a large enough effect in the repeat runs; inconclusive = weak or mixed curves; inactive = no such curve, though single readings can be large; an effect the other way counts as inactive or inconclusive.

Legend:
[1] = biological target: Thyrotropin receptor (Homo sapiens) (UniProt P16473); assay: qHTS assay to identify small molecule agonists of the thyroid stimulating hormone receptor (TSHR) signaling pathway (AID 1224843; calls by dose curve; note: nearly all actives have a fitted effect of over 45% in size; note: potency is the fitted concentration of half-maximal effect)
How it was run: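 Compounds are titrated over 15 concentrations, in triplicate, onto TSHR-HEK293 cells seeded at 800/well. Plates sit 30 min at room temperature before cAMP-d2 and anti-cAMP cryptate are added; signal is read after a further hour.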

[2] = qHTS assay to identify small molecule agonists of H2AX (AID 1224845; active = well fitted activation curve with a large enough effect in the signal ratio in the repeat runs, not every such curve was filed as active; the % refers to the signal ratio)
How it was run: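 Wild-type CHO-K1 cells plated overnight, then exposed 3 hr at 37C to compounds at 15 concentrations (0.76% DMSO). Lysed, then HTRF anti-pH2AX(S139)-cryptate/anti-H2AX-d2 detection after 24 hr at room temperature; emissions 665 and 620 nm.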

[3] = qHTS assay to identify small molecule agonists of the hypoxia (HIF-1) signaling pathway (AID 1224846; active = well fitted activation curve with a large enough effect in the signal ratio in the repeat runs, not every such curve was filed as active; the % refers to the signal ratio)
How it was run: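 Compounds from the Tox21 10K library, dissolved in DMSO, are tested for induction of a hypoxia response element–controlled beta-lactamase reporter in ME-180 cells. Exposure lasts 17 hrs at 37C after a 5 hr settling period, followed by CCF4-AM FRET substrate.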

[4] = qHTS assay to identify small molecule agonists of H2AX - cell viability counter screen (AID 1224847; calls by dose curve; note: nearly all actives have a fitted effect of over 30% in size; note: potency is the fitted concentration of half-maximal effect; for activity change, negative = cytotoxicity: top concentration of the series differs between compounds)
How it was run: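 For this counter screen, overnight-attached CHO-K1 cells received test compounds (15 concentrations, 0.76% DMSO final); 3 hr later at 37C, CellTiter-Glo reagent was added and luminescence recorded after 30 min at room temperature.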

[5] = qHTS assay to identify small molecule agonists of the estrogen related receptor (ERR) signaling pathway from Tox21 library (AID 1224849; calls by dose curve; note: nearly all actives have a fitted effect of over 15% in size); details: ERR reporter cell line, ONE-Glo luciferase, 18 h; at 92.4 µM (top of the series) unless noted
How it was run: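 Cells carrying the ERR reporter were plated and allowed to settle for 6 h, exposed to library compounds for 18 h at 37 C, then lysed with ONE-Glo and luminescence measured.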

[6] = qHTS RealTime-Glo MT Cell Viability Assay in HepG2 cells - 24 hour (AID 1224867); note: nearly all actives have a fitted effect of over 50% in size; note: potency is the fitted concentration of half-maximal effect
How it was run: (§1)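 Cells + NanoLuc/prosubstrate dispensed (600 cells/well) → 5 h at 37 C/5% CO2 → compounds in DMSO transferred → 40 h incubation at 37 C, luminescence read at 0, 8, 16, 24, 32, 40 h.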

[7] = qHTS RealTime-Glo MT Cell Viability Assay in HEK293 cells - 32 hour (AID 1224868); note: nearly all actives have a fitted effect of over 50% in size; note: potency is the fitted concentration of half-maximal effect
How it was run: (§2)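 Tox21 10K qHTS, HEK293, 600 cells/well, RealTime-Glo reagent co-dispensed with cells; 5 h preincubation, compound by pintool, 37 C, luminescence at 0–40 h.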

[8] = A CellTox Green Cytotoxicity Assay to monitor cytotoxicity in HEK293 cells - 0 hour (AID 1224869); note: nearly all actives have a fitted effect of over 50% in size; note: potency is the fitted concentration of half-maximal effect
How it was run: (§3)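 Cells (HEK293, 600/well) and dye reagent are dispensed together. After 5 h at 37 C, 23 nL compound is pinned in. Plates stay at 37 C for 40 h with fluorescence read at 0h, 8h, 16h, 24h, 32h and 40h.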

[9] = qHTS RealTime-Glo MT Cell Viability Assay in HepG2 cells - 40 hour (AID 1224870); note: nearly all actives have a fitted effect of over 50% in size; note: potency is the fitted concentration of half-maximal effect
How it was run: (§4)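 HepG2 cells mixed with RealTime-Glo MT reagents (NanoLuc plus cell-permeant prosubstrate) were seeded at 600 cells/well, incubated 5 h at 37 C/5% CO2, then pinned with compounds in DMSO; nonlytic luminescence tracked viability during 40 h treatment.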

[10] = A CellTox Green Cytotoxicity Assay to monitor cytotoxicity in HEK293 cells - 40 hour (AID 1224871); note: nearly all actives have a fitted effect of over 45% in size; note: potency is the fitted concentration of half-maximal effect
How it was run: as §3

[11] = qHTS RealTime-Glo MT Cell Viability Assay in HepG2 cells - 8 hour (AID 1224873); note: nearly all actives have a fitted effect of over 55% in size
How it was run: as §4

[12] = qHTS RealTime-Glo MT Cell Viability Assay in HEK293 cells - 40 hour (AID 1224874); details: RealTime-Glo luminescence; max response: stronger effect = lower value; note: nearly all actives have a fitted effect of over 50% in size; note: potency is the fitted concentration of half-maximal effect
How it was run: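 Real-time viability in HEK293: signal arises when living cells convert a prosubstrate for NanoLuc in the medium, so luminescence tracks viable cell number. Compound (23 nL, DMSO) added 5 h post-seeding; kinetic reads at 0–40 h, 37 C.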

[13] = A CellTox Green Cytotoxicity Assay to monitor cytotoxicity in HepG2 cells - 16 hour (AID 1224876); note: nearly all actives have a fitted effect of over 45% in size; note: potency is the fitted concentration of half-maximal effect
How it was run: (§5)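 Cells and non-lytic dye reagent are dispensed together (600 HepG2 cells/well) and incubated 5 h before DMSO compound transfer. Kinetic fluorescence is then recorded in the same wells during 40 h at 37 C.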

[14] = qHTS RealTime-Glo MT Cell Viability Assay in HepG2 cells - 32 hour (AID 1224877); note: nearly all actives have a fitted effect of over 55% in size; note: potency is the fitted concentration of half-maximal effect
How it was run: as §1

[15] = A CellTox Green Cytotoxicity Assay to monitor cytotoxicity in HepG2 cells - 24 hour (AID 1224878); note: nearly all actives have a fitted effect of over 45% in size; note: potency is the fitted concentration of half-maximal effect
How it was run: as §5

[16] = A CellTox Green Cytotoxicity Assay to monitor cytotoxicity in HepG2 cells - 40 hour (AID 1224879); note: nearly all actives have a fitted effect of over 40% in size; note: potency is the fitted concentration of half-maximal effect
How it was run: as §5

[17] = qHTS assay to identify small molecule agonists of the hypoxia (HIF-1) signaling pathway - cell viability counter screen (AID 1224844; calls by dose curve; note: nearly all actives have a fitted effect of over 50% in size; note: potency is the fitted concentration of half-maximal effect)
How it was run: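 Cytotoxicity was measured in parallel with the HRE-driven beta-lactamase readout: after 17 hrs of compound exposure at 37C, HRE-bla ME-180 cells received CellTiter-Glo and luminescence was recorded 30 min later.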

[18] = A CellTox Green Cytotoxicity Assay to monitor cytotoxicity in HEK293 cells - 24 hour (AID 1224875); note: nearly all actives have a fitted effect of over 45% in size; note: potency is the fitted concentration of half-maximal effect
How it was run: as §3

[19] = qHTS RealTime-Glo MT Cell Viability Assay in HEK293 cells - 16 hour (AID 1224872); note: nearly all actives have a fitted effect of over 50% in size; note: potency is the fitted concentration of half-maximal effect; for activity change, negative = cytotoxicity: top concentration of the series differs between compounds
How it was run: as §2

[20] = qHTS assay to identify small molecule antagonists of the estrogen related receptor (ERR) signaling pathway from Tox21 library (AID 1224848); note: nearly all actives have a fitted effect of over 50% in size
How it was run: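 First, 2,000 ERR cells per well were plated and held 6 h at 37 C/5% CO2. Next, compounds in DMSO were pinned in and left 18 h at 37 C. Finally, ONE-Glo was added and luminescence read after 30 min at room temperature.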
% is set by controls: 0 for no effect and ±100 for the full control effect.

Sequence of Thyrotropin receptor (Homo sapiens) (P16473 whole entry, looked up): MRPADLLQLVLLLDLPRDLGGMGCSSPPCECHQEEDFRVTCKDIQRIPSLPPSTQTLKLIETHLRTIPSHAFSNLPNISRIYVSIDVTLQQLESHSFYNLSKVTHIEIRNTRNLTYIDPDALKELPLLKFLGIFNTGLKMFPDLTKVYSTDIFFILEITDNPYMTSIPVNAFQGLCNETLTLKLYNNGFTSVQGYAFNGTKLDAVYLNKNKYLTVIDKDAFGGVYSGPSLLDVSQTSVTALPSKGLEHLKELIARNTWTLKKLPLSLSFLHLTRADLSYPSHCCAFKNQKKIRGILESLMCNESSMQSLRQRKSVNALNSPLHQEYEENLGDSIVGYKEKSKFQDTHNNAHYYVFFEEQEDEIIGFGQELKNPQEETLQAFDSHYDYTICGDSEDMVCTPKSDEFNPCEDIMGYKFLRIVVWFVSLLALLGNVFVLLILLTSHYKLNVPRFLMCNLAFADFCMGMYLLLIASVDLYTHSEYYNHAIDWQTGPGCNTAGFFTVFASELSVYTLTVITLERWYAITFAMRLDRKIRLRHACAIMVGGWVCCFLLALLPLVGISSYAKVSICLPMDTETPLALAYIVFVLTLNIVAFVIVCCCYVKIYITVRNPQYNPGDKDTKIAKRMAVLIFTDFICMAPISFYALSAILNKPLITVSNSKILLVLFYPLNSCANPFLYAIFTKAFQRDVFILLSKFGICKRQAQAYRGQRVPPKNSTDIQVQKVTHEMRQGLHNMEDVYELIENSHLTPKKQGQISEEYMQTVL

CC(C)(C)CC(=O)OCC(=O)[C@@]1(O)CC[C@H]2[C@@H]3CCC4=CC(=O)C=C[C@]4(C)[C@H]3[C@@H](O)C[C@@]21C
active: Potency [4] 55.2 µM | Potency [7] 19 µM | Potency [12] 19 µM
inactive: Potency [1] | Potency [2] | outcome [3] | activity change, positive = activation [5] -49.3% [at 42.5 µM] | Potency [6] | Potency [8] | Potency [9] | Potency [10] | Potency [11] | Potency [13] | Potency [14] | Potency [15] | Potency [16]

C[C@@H]1CC(=O)NN=C1c1ccc(NN=C(C#N)C#N)cc1
inactive: Potency [17] | activity change, positive = activation [5] -30.7% [at 42.5 µM] and -38.2% [at 42.5 µM] | Potency [8] | Potency [11] | Potency [18] | Potency [13] | Potency [15]
active: Potency [1] 0.841 µM | Potency [16] 15.1 µM and 13.4 µM

O=[N+]([O-])c1ccc(Nc2ccc(Nc3ccccc3)c(S(=O)(=O)O)c2)c([N+](=O)[O-])c1
inactive: Potency [1] | Potency [17] | outcome [3] | Potency [4] | Potency [6] | Potency [7] | Potency [8] | Potency [9] | Potency [10] | Potency [19] | Potency [11] | max response [12] 5.22% | Potency [18] | Potency [13] | Potency [14] | Potency [15] | Potency [16]

C=C/C(C)=C/C/C=C(\C)CCC=C(C)C
inactive: Potency [1] | Potency [2] | outcome [3] | Potency [4] | activity change, positive = activation [5] -20.3% | Potency [6] | Potency [7] | Potency [8] | Potency [9] | Potency [19] | Potency [11] | max response [12] -7.52% | Potency [18] | Potency [13] | Potency [14] | Potency [15] | Potency [16]

CC(=O)NC1(c2cccc(F)c2)CCN(CC[C@@]2(c3ccc(Cl)c(Cl)c3)CN(c3ccccc3)C(=O)CO2)CC1
inactive: Potency [1] | outcome [3] | Potency [8]
active: Potency [17] 39 µM | Potency [6] 43.8 µM | Potency [7] 17.4 µM | Potency [9] 43.8 µM | Potency [12] 17.4 µM | Potency [14] 43.8 µM | Potency [16] 43.8 µM

Cc1cc(=O)c2c(O)c3c(O)cc(=O)c4c3c3c(cc(O)c1c23)C(C)(C)C=4O
active: Potency [7] 1.17 µM | Potency [8] 3.69 µM | Potency [10] 4.65 µM | Potency [18] 5.22 µM | Potency [13] 4.65 µM | Potency [15] 4.65 µM | Potency [16] 3.69 µM
inactive: activation [1] 13.3% [at 19 µM] | activity change, negative = cytotoxicity [17] 15.9% [at 15.8 µM] | activation [3] -2.37% [at 15.8 µM] | activity change, negative = cytotoxicity [6] -25.2% [at 15.8 µM] | activity change, negative = cytotoxicity [19] -25.2% [at 15.8 µM] | viability change, negative = cytotoxic [11] -10.2% [at 15.8 µM]

O=C1c2ccccc2C(=O)c2c(O)c(O)cc(O)c21
inactive: Potency [1] | Potency [17] | outcome [3] | activity change, positive = activation [5] -7.48% | Potency [6] | Potency [7] | Potency [8] | Potency [9] | Potency [10] | Potency [11] | max response [12] 9.06% | Potency [18] | Potency [13] | Potency [14] | Potency [15] | Potency [16]

CN1C(=O)c2ccccc2C1=O
inactive: Potency [1] | Potency [17] | Potency [4] | Potency [20] | activity change, positive = activation [5] 1.36% | Potency [6] | Potency [8] | Potency [9] | Potency [10] | Potency [19] | Potency [11] | Potency [18] | Potency [13] | Potency [14] | Potency [15] | Potency [16]

C/C=C\C/C=C/CCCCCCCCOC(C)=O
inactive: Potency [1] | Potency [2] | outcome [3] | Potency [4] | activity change, positive = activation [5] -15% | Potency [6] | Potency [7] | Potency [8] | Potency [9] | Potency [19] | Potency [11] | max response [12] -25.6% | Potency [18] | Potency [13] | Potency [14] | Potency [15] | Potency [16]

N#[N+]c1ccc2c(S(=O)(=O)[O-])cccc2c1O
inactive: Potency [1] | Potency [17] | outcome [3] | Potency [4] | Potency [20] | activity change, positive = activation [5] -0.985% | Potency [6] | Potency [7] | Potency [8] | Potency [9] | Potency [10] | Potency [19] | Potency [11] | max response [12] -19.6% | Potency [18] | Potency [13] | Potency [14] | Potency [15] | Potency [16]

O=[N+]([O-])c1cc(C2CCCCC2)c(O)c([N+](=O)[O-])c1
inactive: Potency [1] | Potency [2] | activity change, positive = activation [5] -69.4% | Potency [8] | Potency [10] | Potency [18] | Potency [13]
active: Potency [4] 11.3 µM | Potency [7] 12.3 µM | Potency [9] 48.9 µM | Potency [19] 27.5 µM | Potency [12] 12.3 µM

C/C=C(/C(=C/C)c1ccc(O)cc1)c1ccc(O)cc1
inactive: Potency [1] | Potency [17] | Potency [2] | Potency [6] | Potency [8] | Potency [9] | Potency [19] | Potency [11] | Potency [18] | Potency [14]
active: Potency [12] 19 µM | Potency [13] 15.1 µM | Potency [15] 16.9 µM | Potency [16] 19 µM
